Screening data (PubChem)
FBPA Giardia inh: Giardia lamblia aldolase inhibition; A8B2U2; purified Giardia FBPA; Potency, µM (doses to about 59.6 µM), for the others: top-dose activity, negative = inhibition, most hits filed as inhibitors; 0.71% of 290,000 active; active = well fitted curve in the direction sought with a large enough effect; inconclusive = small, poorly fitted or top-dose-only effect, or another doubt; inactive = no such curve, though single readings can be large; an effect the other way counts as inactive or inconclusive; note: potency is the fitted concentration of half-maximal effect; % is set by controls: 0 for no effect and ±100 for the full control effect; nearly all actives have a fitted effect of over 55% in size
Target sequence (A8B2U2 whole entry, looked up): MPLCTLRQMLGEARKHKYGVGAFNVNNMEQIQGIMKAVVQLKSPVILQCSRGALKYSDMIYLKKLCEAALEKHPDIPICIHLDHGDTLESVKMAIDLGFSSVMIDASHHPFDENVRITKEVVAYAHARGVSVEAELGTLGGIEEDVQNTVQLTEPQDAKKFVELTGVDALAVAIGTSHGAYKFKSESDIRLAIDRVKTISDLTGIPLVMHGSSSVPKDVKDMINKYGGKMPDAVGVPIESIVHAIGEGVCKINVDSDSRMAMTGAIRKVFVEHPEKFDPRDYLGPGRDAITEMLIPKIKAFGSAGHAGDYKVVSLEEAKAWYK
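Giardia FBPA (40 nM reagent) was preincubated 10 min at RT with compound (up to 57.5 uM final), then substrate plus GAPDH/TPI/NAD/arsenate coupling system with diaphorase/resazurin was added; resorufin fluorescence (525/598 nm) was read after 20 min.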
LmPK inhibitor: blocks Leishmania mexicana pyruvate kinase activity | Q27686 | AID 1721 | Potency, µM (highest dose often 57.5 µM), without a hit: top-dose activity change, negative = inhibition, actives largely listed as inhibitors | 0.37% of 290,000 active | purified LmPK, Kinase-Glo ATP luminescence, 1 h; active = well fitted curve in the direction sought with a large enough effect; inconclusive = small, poorly fitted or top-dose-only effect, or another doubt; inactive = no such curve, though single readings can be large; an effect the other way counts as inactive or inconclusive; note: potency is the fitted concentration of half-maximal effect; % is set by controls: 0 for no effect and ±100 for the full control effect
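Purified LmPK (0.1 nM) with 0.5 mM PEP and 0.1 mM ADP in imidazole buffer pH 7.2 with MgCl2/KCl, 1 h at room temperature. ATP formed was read by luciferase luminescence and normalized to no-enzyme and uninhibited controls.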
CHX counter: counter-screen hit for Shiga toxin inhibitors, cycloheximide. cell reporter, cycloheximide protein synthesis inhibition counterscreen. 12% of 300,000 active. max response, %. AID 2314; in the data active = max response mostly above about 13%, no sharp cut-off; inactive = mostly below about 14%; note: read at 38.3 µM for the half of the compounds with a filed dose; 0% is about no effect
NS1 function inh: blocks influenza NS1 protein function; Potency, µM (top dose mostly 46.1 µM), without a hit: at the top dose activity, positive = more growth; 0.4% of 270,000 active; note: potency is the fitted concentration of half-maximal effect; actives are rising curves; nearly all actives have a fitted effect of over 50% in size
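Growth recovery, yeast-based: influenza A NS1 expressed in S. cerevisiae causes slow growth, and suppressors are detected by OD600. The parent strain without NS1 is used as positive control.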
Shiga inhibitor: Shiga toxin inhibition; Vero cells, Shiga toxin protein synthesis inhibition reporter; inhibition, % at 38.7 µM; 9.2% of 290,000 active; AID 2315; in the data active = inhibition mostly above about 28%, no sharp cut-off; inactive = mostly below about 43%; note: 0% is about no effect
NS1 inh valid: validation of influenza NS1 protein function inhibitors. shares compounds with NS1 function inh. influenza NS1 function cell assay, 15-point titration. activity change, negative = inhibition, % at 32.9 µM. 1,400 tested, under 10 active; note: 0% is about no effect
* hit, by the source's call. Rows were chosen to be rich in hits. Some 14% of all compounds tested hit in one or more screens of this group. Unless noted, calls come from the whole dose curve.

How did C=CCn1c(-c2oc3nc(-c4ccccc4)cc(-c4ccccc4)c3c2N)n[nH]c1=S do in these assays?
FBPA Giardia inh: -8%; LmPK inhibitor: 2%; CHX counter: 15; NS1 function inh: 1.1µM*; Shiga inhibitor: -3; NS1 inh valid: -7

What do the screens show for `N/C(=N\OC(=O)CC1CCCCC1)c1ccccn1`?
FBPA Giardia inh: 0%; LmPK inhibitor: inconclusive; CHX counter: 14; NS1 function inh: -5%; Shiga inhibitor: 39

What do the screens show for `CC(=O)Nc1ccc(SC[C@H](CC(C)C)N2CCN(CC(C)C)CCC2=O)cc1`?
FBPA Giardia inh: -2%; LmPK inhibitor: 1%; CHX counter: -6; NS1 function inh: 0%; Shiga inhibitor: -4

How did N#CCC(=O)N/N=C/c1ccc(OCc2ccccc2)cc1 do in these assays?
FBPA Giardia inh: 2%; LmPK inhibitor: 3%; CHX counter: 7; NS1 function inh: 7%; Shiga inhibitor: 13

What do the screens show for `Cc1ccc(S(=O)(=O)NCCc2nc3ccccc3[nH]2)cc1`?
FBPA Giardia inh: -13%; LmPK inhibitor: 4%; CHX counter: 1; NS1 function inh: -4%; Shiga inhibitor: -5

What do the screens show for `Cc1cccc(OCC(=O)NCCN2CCOCC2)c1`?
FBPA Giardia inh: 7%; LmPK inhibitor: -2%; CHX counter: 12; NS1 function inh: 1.8µM*; Shiga inhibitor: 29; NS1 inh valid: -2

What do the screens show for `COc1ccc(/C=C(/NC(=O)c2ccc(OC)c(OC)c2)C(=O)NCCc2c[nH]c3ccccc23)cc1`?
FBPA Giardia inh: 0%; LmPK inhibitor: 2%; CHX counter: 5; NS1 function inh: 7.9µM*; Shiga inhibitor: -10; NS1 inh valid: 4

What do the screens show for `N#C/C(=C\c1c[nH]c2ccccc12)C(=O)Nc1ncc(Cc2ccc(Cl)cc2Cl)s1`?
FBPA Giardia inh: 6%; LmPK inhibitor: 3%; CHX counter: -4; NS1 function inh: 11µM*; Shiga inhibitor: 9; NS1 inh valid: -19

How did CC(O)(P(=O)(O)O)P(=O)(O)O do in these assays?
FBPA Giardia inh: -20%; CHX counter: -2; Shiga inhibitor: -3

Results for Cc1c(NC(=O)C(C)OC(=O)c2cc(-c3cccc4ccccc34)nc3ccccc23)c(=O)n(-c2ccccc2)n1C (centres undefined) ?
FBPA Giardia inh: -4%; LmPK inhibitor: 0%; CHX counter: -3; NS1 function inh: 11µM*; Shiga inhibitor: -14; NS1 inh valid: 7

What do the screens show for `CSCC[C@H](NC(=O)Cc1c(C)c2cc3c4c(oc3cc2oc1=O)CCCC4)C(=O)O`?
FBPA Giardia inh: 4%; LmPK inhibitor: -7%; CHX counter: 1; NS1 function inh: 4%; Shiga inhibitor: 3

Results for CC(C)[C@]1(Cl)CC[C@@H]2[C@]3(C)CCC[C@@](C)(C(=O)O)[C@H]3C[C@H](Cl)[C@@]2(Cl)[C@H]1Cl ?
NS1 function inh: -3%

What do the screens show for `Cc1nc(C)n(C(C)CNS(=O)(=O)c2ccc(C)c(C)c2)n1` (centres undefined)?
FBPA Giardia inh: 4%; LmPK inhibitor: 1%; CHX counter: -3; NS1 function inh: -12%; Shiga inhibitor: 12

Results for CCOC(=O)c1cnn2c(N)c(C#N)nnc12 ?
FBPA Giardia inh: 2%; LmPK inhibitor: -1%; CHX counter: -4; NS1 function inh: 5µM*; Shiga inhibitor: -22; NS1 inh valid: -15

Results for CCN(CCn1cccn1)C(=O)CC1C(=O)NCCN1CCc1ccccc1 (centres undefined) ?
LmPK inhibitor: -4%; CHX counter: 6; NS1 function inh: 12%; Shiga inhibitor: 13

What do the screens show for `O=c1cnc2cnc(Oc3ccccc3)nc2n1Cc1cccs1`?
FBPA Giardia inh: 6%

What do the screens show for `c1ccc(Oc2cccc(NC3=NCCC3)c2)cc1`?
FBPA Giardia inh: 1%; LmPK inhibitor: 6%; CHX counter: -1; NS1 function inh: -8%; Shiga inhibitor: -27

How did CC(OC(=O)c1ccccc1NCCO)C(=O)NCC(=O)Nc1ccc(F)c(F)c1F (centres undefined) do in these assays?
FBPA Giardia inh: 7%; LmPK inhibitor: -9%; CHX counter: 7; NS1 function inh: 0%; Shiga inhibitor: 78

Results for COCCN(C(=O)CNC(=O)c1ccco1)C(C(=O)NC1CCCC1)c1ccc(F)cc1 (centres undefined) ?
FBPA Giardia inh: 8%; LmPK inhibitor: 8%; CHX counter: -6; NS1 function inh: 2%; Shiga inhibitor: -9

How did CC1CCN(S(=O)(=O)c2ccc3c(c2)N(CC(=O)NCCCOC(C)C)C(=O)CO3)CC1 do in these assays?
FBPA Giardia inh: 0%; LmPK inhibitor: 9%; CHX counter: -2; NS1 function inh: inconclusive; Shiga inhibitor: -11; NS1 inh valid: -24

How did N#C/C(=C(/O)CSc1nnc(Cc2cccs2)n1C1CCCCC1)c1nc2ccccc2[nH]1 do in these assays?
FBPA Giardia inh: inconclusive; LmPK inhibitor: -3%; CHX counter: 12; NS1 function inh: 18µM*; Shiga inhibitor: 22; NS1 inh valid: -15

Results for Cc1csc(SCC(=O)Nc2nncs2)n1 ?
FBPA Giardia inh: -28%; LmPK inhibitor: 1%; CHX counter: -4; NS1 function inh: inconclusive; Shiga inhibitor: 13; NS1 inh valid: -22

How did Cc1nn(C)cc1/C=N\NC(=O)c1csc2c1CCCC2 do in these assays?
FBPA Giardia inh: -13%; LmPK inhibitor: -8%; CHX counter: 65*; NS1 function inh: inconclusive; Shiga inhibitor: 65*; NS1 inh valid: 2

Results for O=[N+]([O-])c1cccc(-c2n[nH]c(=S)n2-c2ccc(Br)cc2)c1 ?
FBPA Giardia inh: 30%; LmPK inhibitor: 5%; CHX counter: -4; NS1 function inh: 14%; Shiga inhibitor: -9

Results for COc1cccc(NC(=O)CC2S/C(=N\S(=O)(=O)c3ccccc3)N(c3ccccc3)C2=O)c1 (centres undefined) ?
FBPA Giardia inh: -8%; LmPK inhibitor: 0%; CHX counter: -3; NS1 function inh: 10µM*; Shiga inhibitor: -4; NS1 inh valid: 20

What do the screens show for `O=C(COc1ccc2c(c1)oc(=O)c1ccccc12)NC(Cc1ccc(Cl)cc1)C(=O)O` (centres undefined)?
FBPA Giardia inh: inconclusive; LmPK inhibitor: -8%; CHX counter: -1; NS1 function inh: 11µM*; Shiga inhibitor: -6; NS1 inh valid: 22

How did COc1cc(CNc2ccc(CNc3ncn[nH]3)cc2)ccc1OCc1ccccc1 do in these assays?
FBPA Giardia inh: inconclusive; LmPK inhibitor: 6%; CHX counter: 48*; NS1 function inh: inconclusive; Shiga inhibitor: 40*; NS1 inh valid: 3
